These results are taken from PubChem BioAssay (Tox21).

Results filed as inconclusive are left out. Unmarked numbers belong to inactive results. Active and inactive are the calls of the source. Unless noted, the call rests on the fitted dose curve; in most records, active means well fitted cell-killing curve with a large enough effect in the repeat runs; inconclusive means weak or mixed curves, or effect the other way; inactive means no such curve, though single readings can be large or run the other way.
On the % scale 0 is the no-effect control and ±100 the full control effect.

Chain of Bile acid receptor (Homo sapiens) (Q96RI1 whole entry, looked up): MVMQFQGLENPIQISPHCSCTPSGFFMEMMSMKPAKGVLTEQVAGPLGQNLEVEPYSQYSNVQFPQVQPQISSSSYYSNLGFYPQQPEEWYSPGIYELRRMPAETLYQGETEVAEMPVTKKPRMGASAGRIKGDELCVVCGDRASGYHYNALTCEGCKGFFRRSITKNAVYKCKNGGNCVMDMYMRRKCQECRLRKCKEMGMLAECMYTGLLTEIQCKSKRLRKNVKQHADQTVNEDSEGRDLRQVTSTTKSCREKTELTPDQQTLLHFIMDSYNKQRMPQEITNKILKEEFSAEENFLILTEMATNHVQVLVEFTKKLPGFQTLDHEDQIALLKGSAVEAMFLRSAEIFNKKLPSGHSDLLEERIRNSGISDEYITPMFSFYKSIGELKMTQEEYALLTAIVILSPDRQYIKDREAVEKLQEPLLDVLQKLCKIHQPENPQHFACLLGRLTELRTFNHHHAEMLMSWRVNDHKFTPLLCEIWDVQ
Chain of Peroxisome proliferator-activated receptor delta (Homo sapiens) (Q03181 whole entry, looked up): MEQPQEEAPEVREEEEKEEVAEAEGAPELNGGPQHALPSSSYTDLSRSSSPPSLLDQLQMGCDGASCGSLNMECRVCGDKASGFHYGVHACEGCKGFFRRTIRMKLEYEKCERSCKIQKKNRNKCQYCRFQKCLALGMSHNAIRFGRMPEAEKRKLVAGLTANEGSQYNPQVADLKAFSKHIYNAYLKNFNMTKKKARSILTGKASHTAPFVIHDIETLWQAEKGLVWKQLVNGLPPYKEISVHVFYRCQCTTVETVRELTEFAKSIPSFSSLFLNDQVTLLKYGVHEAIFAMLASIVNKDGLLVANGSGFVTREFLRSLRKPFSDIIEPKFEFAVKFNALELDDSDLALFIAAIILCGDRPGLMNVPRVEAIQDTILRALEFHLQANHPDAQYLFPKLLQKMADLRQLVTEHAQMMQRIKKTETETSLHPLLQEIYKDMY

One test concerns the target Peroxisome proliferator-activated receptor delta (Homo sapiens) (UniProt Q03181). Kind of test: qHTS assay to identify small molecule antagonists of the peroxisome proliferator-activated receptor delta (PPARd) signaling pathway (AID 743215; active means well fitted inhibition curve with a large enough effect in the signal ratio in the repeat runs, not every such curve was filed as active; the % refers to the signal ratio;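 further: cells stimulated with agonist L165041 at 300 nM final during compound exposure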). The conditions noted are these: HEK293H PPARd-UAS-bla, beta-lactamase FRET ratio, antagonist, 17 h; series mostly up to 62 µM. In short, it runs like this:
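Cells: HEK293H with a UAS-driven beta-lactamase reporter responsive to PPARd. Compounds were co-added with L165041 (300 nM, final) and incubated 17 h at 37 C before a 2 h room-temperature FRET substrate step and fluorescence reading.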
On the technique in general: qHTS replaces the single test concentration by a dilution series.
In the case of `O=Cc1cccc(Br)c1`, the result was inactive.
As to `CC[N+](C)(CC)CCOC(=O)C1c2ccccc2Oc2ccccc21`, the result was inactive.
Take `CCOC(=O)OC(C)OC1=C(C(=O)Nc2ccccn2)N(C)S(=O)(=O)c2ccccc21` (configuration not stated): the outcome was inactive.
As for `CC(=O)NC(=O)c1ccccc1O`, the result was inactive.
Same read-out and setting: in the case of `CCCCCCCC1CCCC1=O` (configuration not stated) it was “inactive”.
Regarding `[Ca+2]`, the outcome was inactive.
The same measure, in the same setting: in the case of `CC(C)(C)C(=O)Oc1ccc(S(=O)(=O)Nc2ccccc2C(=O)NCC(=O)O)cc1` it was “inactive”; in that of `CCCCN1C=CN(C)C1`, “inactive”.
On to `NC(CCC(=O)O)C(=O)O` (configuration not stated), for which the outcome was inactive.
Turning to `CC(CC=O)CC(C)(C)C` (configuration not stated), the result was inactive.
On to `CC(=O)c1ccc2ccccc2c1`, for which the result was inactive.
Still for that read-out and setting: in the case of `CC/C=C\CCOC(C)OCC` (configuration not stated) it was “inactive”.
Still for that read-out and setting: as for `CC(=O)C1CCCCC1=O` (configuration not stated), the entry is “inactive”; as for `CCC1C(=O)OCC1Cc1cncn1C` (configuration not stated), “inactive”; as for `CCOc1ccccc1OCC`, “inactive”.
In the case of `CN(C)CCCN(C)CCCN(C)C`, the outcome was inactive.
For the compound `COc1ccc2cc1Oc1cc3c(cc1OC)CC[N+](C)(C)[C@H]3Cc1ccc(cc1)Oc1c(OC)c(OC)cc3c1[C@@H](C2)[N+](C)(C)CC3`, the result was inactive.
Same read-out and setting: as for `CCCCCC(C)N` (configuration not stated), the entry is “inactive”; as for `CCN(Cc1ccccc1)c1ccccc1`, “inactive”.

Another test has as its target Bile acid receptor (Homo sapiens) (UniProt Q96RI1). Nature of the test: qHTS assay to identify small molecule antagonists of the farnesoid-X-receptor (FXR) signaling pathway (AID 743217; active means well fitted inhibition curve with a large enough effect in the signal ratio in the repeat runs, not every such curve was filed as active; the % refers to the signal ratio). Particulars: HEK293T FXR-UAS-bla, beta-lactamase ratio, CDCA-stimulated, 16 h; series mostly up to 62.6 µM. The method in brief: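 Cells carrying a UAS-driven beta-lactamase reporter (GeneBLAzer FXR-UAS-bla HEK 293T) were plated and rested 5 h at 37 °C. Compounds in DMSO were added alongside chenodeoxycholic acid agonist at 50 uM final and left 16 h at 37 °C before FRET substrate readout.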
Regarding `O=Cc1cccc(Br)c1`, the outcome was inactive.
On the same count and under the same terms, as for `CC(CO)(CO)[N+](=O)[O-]`, the entry is “inactive”.
Still for that read-out and setting: in the case of `CC(CC=O)CC(C)(C)C` (configuration not stated) it was “inactive”; in that of `CC(=O)c1ccc2ccccc2c1`, “inactive”; in that of `CCCCc1ccc2c(n1)[C@@H](c1ccc(OC)cc1C[C@H](C)C(=O)O)[C@H](C(=O)O)[C@H]2c1ccc2c(c1)OCO2`, “inactive”.
The same measure, in the same setting: as for `NS(=O)(=O)Cc1noc2ccccc12`, the entry is “inactive”.
As to `CCOC(=O)C1=NOC(c2ccccc2)(c2ccccc2)C1`, the outcome was inactive.
Regarding `O=S(=O)(O)c1cc(O)c(O)c(S(=O)(=O)O)c1`, the outcome was inactive.

Tested on in a further test: not listed separately
Kind of test: qHTS assay to identify small molecule agonists of the farnesoid-X-receptor (FXR) signaling pathway - cell viability counter screen (AID 743218). Further: nearly all actives have a fitted effect of over 45% in size. The conditions noted are these: FXR-bla HEK293T viability, CellTiter-Glo luminescence, 16 h; series mostly up to 62.6 µM. In short, it runs like this:
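Cells were seeded, left 5 h at 37 C and 5% CO2, then dosed with compound in DMSO for 16 h. After the beta-lactamase FRET read, CellTiter-Glo was added and luminescence measured 30 min later.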
Regarding `O=Cc1cccc(Br)c1`, the compound was classed as inactive.
Still for that read-out and setting: as for `CN1[C@@H]2CC[C@H]1CC(OC(=O)C(O)c1ccccc1)C2` (some centres not stated), the entry is “inactive”.
Same read-out and setting: as for `CCCCCCCCN1CCCC1=O`, the entry is “inactive”; as for `CC[N+](C)(CC)CCOC(=O)C1c2ccccc2Oc2ccccc21`, “inactive”; as for `CCOC(=O)OC(C)OC1=C(C(=O)Nc2ccccn2)N(C)S(=O)(=O)c2ccccc21` (configuration not stated), “inactive”.
With `CC(=O)NC(=O)c1ccccc1O`, the outcome was inactive.
On the same count and under the same terms, as for `CCCCCCCC1CCCC1=O` (configuration not stated), the entry is “inactive”.
Take `CC(CO)(CO)[N+](=O)[O-]`: the compound was classed as inactive.
For `CCCc1ncc(C[n+]2ccccc2C)c(N)n1`, the call was inactive.
On to `CN1CC(=O)N/C1=N/C(=O)Nc1cccc(Cl)c1`, for which the compound was classed as inactive.
The same measure, in the same setting: as for `Cc1ccc(-c2ncc(Cl)cc2-c2ccc(S(C)(=O)=O)cc2)cn1`, the entry is “inactive”; as for `CCCCN1C=CN(C)C1`, “inactive”; as for `NC(CCC(=O)O)C(=O)O` (configuration not stated), “inactive”.
`CC(CC=O)CC(C)(C)C` (configuration not stated): the outcome was inactive.
In the case of `C[N+]1(C)[C@@H]2CC(OC(=O)[C@H](CO)c3ccccc3)C[C@H]1[C@@H]1O[C@@H]12` (some centres not stated), the call was inactive.
Still for that read-out and setting: as for `CC(=O)c1ccc2ccccc2c1`, the entry is “inactive”.
As for `CCCCc1ccc2c(n1)[C@@H](c1ccc(OC)cc1C[C@H](C)C(=O)O)[C@H](C(=O)O)[C@H]2c1ccc2c(c1)OCO2`, the outcome was inactive.
The same measure, in the same setting: as for `CN(C)[C@@H]1C(=O)C(C(=O)NCN2CCCC2)=C(O)[C@@]2(O)C(=O)C3=C(O)c4c(O)cccc4[C@@](C)(O)C3C[C@@H]12` (some centres not stated), the entry is “inactive”.
As for `NS(=O)(=O)Cc1noc2ccccc12`, the result was inactive.
The same measure, in the same setting: in the case of `CN(C)C(=O)Oc1ccc[n+](C)c1` it was “inactive”; in that of `CC/C=C\CCOC(C)OCC` (configuration not stated), “inactive”.
With `CC(=O)C1CCCCC1=O` (configuration not stated), the compound was classed as inactive.
Same read-out and setting: as for `CCC1C(=O)OCC1Cc1cncn1C` (configuration not stated), the entry is “inactive”; as for `O=S(=O)(O)c1cc(O)c(O)c(S(=O)(=O)O)c1`, “inactive”.
On to `CCOc1ccccc1OCC`, for which the call was inactive.
As for `CCCCCC(=O)OCCc1ccccc1`, the outcome was inactive.
On the same count and under the same terms, as for `CN(C)CCCN(C)CCCN(C)C`, the entry is “inactive”.
`COc1ccc2cc1Oc1cc3c(cc1OC)CC[N+](C)(C)[C@H]3Cc1ccc(cc1)Oc1c(OC)c(OC)cc3c1[C@@H](C2)[N+](C)(C)CC3`: the call was inactive.
As for `CCCCCC(C)N` (configuration not stated), the compound was classed as inactive.
In the case of `CCN[C@@H]1C[C@H](N)[C@@H](OC2OC(CN)=CCC2N)[C@H](O)[C@H]1O[C@H]1OC[C@](C)(O)[C@H](NC)[C@H]1O` (some centres not stated), the viability change, negative = cytotoxic is 10.1% [at 0.55 µM].
As to `O=[N+]([O-])c1ccc(/C=N\O)o1`, the call was inactive.
Take `CCN(Cc1ccccc1)c1ccccc1`: the compound was called inactive.
On the same count and under the same terms, in the case of `CN(C)CCN(C)CCN(C)C` it was “inactive”.
For `CCN[C@H]1C[C@H](C)S(=O)(=O)c2sc(S(N)(=O)=O)cc21`, the call was inactive.
On the same count and under the same terms, as for `O=C(CO)[C@@H](O)[C@H](O)[C@@H](O)CO`, the entry is “inactive”.

Another test has as its target Bile acid receptor (Homo sapiens) (UniProt Q96RI1). Kind of test: qHTS assay to identify small molecule agonists of the farnesoid-X-receptor (FXR) signaling pathway (AID 743220; active means well fitted activation curve with a large enough effect in the signal ratio in the repeat runs, not every such curve was filed as active; the % refers to the signal ratio). Particulars: HEK293T FXR-UAS-bla, beta-lactamase FRET ratio, 16 h; series mostly up to 62.6 µM. In short, it runs like this:
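FXR-UAS-bla HEK 293T cells carrying a UAS-driven beta-lactamase reporter were plated for 5 h at 37C/5% CO2, then exposed to DMSO-dissolved Tox21 10K compounds for 16 h at 37C. A LiveBLAzer B/G FRET substrate was loaded for 2 h at room temperature before fluorescence reading.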
For the compound `O=Cc1cccc(Br)c1`, the outcome was inactive.
Still for that read-out and setting: as for `CCCCCCCCN1CCCC1=O`, the entry is “inactive”.
Still for that read-out and setting: as for `CC(CO)(CO)[N+](=O)[O-]`, the entry is “inactive”; as for `CCCc1ncc(C[n+]2ccccc2C)c(N)n1`, “inactive”.
`CC(C)(C)C(=O)Oc1ccc(S(=O)(=O)Nc2ccccc2C(=O)NCC(=O)O)cc1`: the outcome was inactive.
Consider `Cc1ccc(-c2ncc(Cl)cc2-c2ccc(S(C)(=O)=O)cc2)cn1`, for which the result was inactive.
With `CC(CC=O)CC(C)(C)C` (configuration not stated), the outcome was inactive.
`CC(=O)c1ccc2ccccc2c1`: the outcome was inactive.
Same read-out and setting: in the case of `CCCCc1ccc2c(n1)[C@@H](c1ccc(OC)cc1C[C@H](C)C(=O)O)[C@H](C(=O)O)[C@H]2c1ccc2c(c1)OCO2` it was “inactive”; in that of `NS(=O)(=O)Cc1noc2ccccc12`, “inactive”; in that of `CCOC(=O)C1=NOC(c2ccccc2)(c2ccccc2)C1`, “inactive”.
Same read-out and setting: as for `CC(=O)C1CCCCC1=O` (configuration not stated), the entry is “inactive”; as for `O=S(=O)(O)c1cc(O)c(O)c(S(=O)(=O)O)c1`, “inactive”.
Still for that read-out and setting: as for `CN(C)CCCN(C)CCCN(C)C`, the entry is “inactive”.
For `CCN[C@H]1C[C@H](C)S(=O)(=O)c2sc(S(N)(=O)=O)cc21`, the result was inactive.
